Source: PubChem BioAssay (National Center for Advancing Translational Sciences (NCATS))
Pf growth 48h: P. falciparum growth inhibition at 48 hours (one generation) | P. falciparum luciferase growth in erythrocytes, 48 h | 310,000 compounds, 5.9% hits | Potency, µM (highest dose often 28.7 µM), actives largely listed as inhibitors | AID 504832
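In quantitative HTS format, infected erythrocytes bearing luciferase-reporter parasites were treated for a single generation at 37 C. Luminescence after adding detection reagent served as the growth measure.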
Shiga inhibitor: inhibitors of Shiga toxin in Vero cells. Vero cells, Shiga toxin protein synthesis inhibition reporter. AID 2315. inhibition, % at 38.7 µM. 290,000 compounds, 9.2% hits; in the data active = inhibition mostly above about 28%, no sharp cut-off; inactive = mostly below about 43%
CHX counter: counter-screen hit for Shiga toxin inhibitors, cycloheximide; cell reporter, cycloheximide protein synthesis inhibition counterscreen; 300,000 compounds, 12% hits; AID 2314; max response, %; in the data active = max response mostly above about 13%, no sharp cut-off; inactive = mostly below about 14%; note: read at 38.3 µM for the half of the compounds with a filed dose
NS1 inh: inhibitors of influenza NS1 protein function. Potency, µM (doses to about 46.1 µM). AID 2326. 270,000 compounds, 0.4% hits; calls by dose curve; note: actives are rising curves; nearly all actives have a fitted effect of over 50% in size
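Compounds were scored for reversing the slow growth caused by influenza A NS1 in S. cerevisiae, measured by optical density at 600 nm. Assay medium contained 2% galactose at pH 6.0; NS1-free yeast of the same strain were the positive control.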
SARS PLpro yeast: blocks SARS-CoV papain-like protease in a yeast assay. S. cerevisiae expressing SARS-CoV PLpro, growth rescue. Potency, µM (top dose mostly 32.9 µM), most hits filed as activators. 330,000 compounds, 0.19% hits. AID 485353; calls by dose curve; note: nearly all actives have a fitted effect of over 55% in size
Pf growth 96h: P. falciparum growth inhibition at 96 hour, primary screen for plastid delayed-death inhibitors | Potency, µM (highest dose often 28.7 µM), most hits filed as inhibitors | AID 504834 | P. falciparum luciferase reporter growth, 96 h | 320,000 compounds, 6.9% hits
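Two-generation exposure (96 h) targets delayed-death phenotype. Reporter parasites carrying integrated firefly luciferase, in red cells at 2% hematocrit and 0.05% parasitemia final, kept at 37 C, 5% CO2; luminescence loss indicates inhibition.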
Numbers stand for hits; 0 = inactive; ? = inconclusive; - = not tested or not shown; + = active, no number. Compounds with a hit are over-represented: about 21% of the library has one in this group of screens. Unless noted, calls come from the whole dose curve; as a rule, active = well fitted inhibition curve with a large enough effect; inconclusive = small, poorly fitted or top-dose-only effect, or another doubt; inactive = no such curve, though single readings can be large or run the other way.

SMILES	Pf growth 48h	Shiga inhibitor	CHX counter	NS1 inh	SARS PLpro yeast	Pf growth 96h
C=CCNc1nc(C2(C)CC3(CC(C)(C)OC3=O)C(=O)O2)cs1 (stereo not drawn)	0	0	0	0	0	0
CCOC(=O)c1c(NC(=O)CSc2nnc(-c3c[nH]c4ccccc34)n2CCOC)sc2c1CCCCC2	?	0	0	0	0	9.3µM
COc1ccccc1N1CCN(CC(=O)c2ccc(F)cc2)CC1	0	0	0	0	0	0
CN(C)S(=O)(=O)c1ccc(NC(=O)CNc2cc(S(=O)(=O)N3CCCC3)ccc2OCC(F)(F)F)cc1	?	0	0	0	0	13µM
CC(=O)Nc1ccc(NC(=O)CSc2ccc(C)cc2)cc1	-	0	0	0	0	?
CC(=O)NCCCS(=O)(=O)O	0	-	-	-	-	0
C=CCN1C(=S)CC(c2ccccc2)=Nc2ccccc21	?	0	0	0	0	?
C[C@H](CO)N1C[C@H](C)[C@@H](CN(C)S(C)(=O)=O)Oc2c(NC(=O)Nc3ccccc3)cccc2C1=O	-	-	-	-	0	-
Cc1[nH]c2ccccc2c1/C=C/C(=O)c1ccccc1	0	86	25	0	0	0
COc1cc2c(cc1OC)C1=CC(=O)C(=O)N1C(C)(C)C2	?	0	0	0	0	0
CC1(NC(=O)Cn2cc(C(F)(F)F)ccc2=O)CCS(=O)(=O)C1 (stereo not drawn)	0	-	-	-	0	?
Cc1ccc(C2=Nc3ccccc3NC(C)(c3ccc(C)o3)C2)o1 (stereo not drawn)	?	82	60	0	0	?
CC1(C)Cc2nc3nc(SCC(=O)NCCc4ccccc4)n(-c4ccccc4)c(=O)c3cc2CO1	?	0	0	0	0	4.1µM
Cc1ccc(C(=O)c2cc3ccccc3o2)cc1	0	93	55	0	0	0
Cc1ccc(NCc2ccc(O)c3ncccc23)cc1	0	0	16	0	0	0
C[C@@H](O)CN(CCN(C[C@@H](C)O)C[C@@H](C)O)C[C@@H](C)O.O=[N+]([O-])O.[Cu]	-	-	-	0	-	-
COc1ccccc1OCC(=O)NC1CCCCCCC1	-	-	-	-	0	-
CCn1c(SCC(=O)N2CCOCC2)nc2c(c1=O)SC(C)C2 (stereo not drawn)	0	0	0	0	0	2.1µM
CCC1(C)NC(=O)N(CC(=O)N2N=C(c3ccccc3)CC2c2ccc(OC)cc2)C1=O (stereo not drawn)	0	0	0	0	0	?
CCCc1cnc(N2CCN(S(C)(=O)=O)CC2)nc1	?	0	23	0	0	0
COc1ccc(CNc2nc3ccccc3s2)cc1OC	0	66	45	0	0	?
O=c1nc(-c2ccccc2)c2ccccc2[nH]1	-	0	0	0	0	0
CC(C(=O)Nc1ccc2c(c1)OCO2)N(c1ccc(Cl)cc1)S(C)(=O)=O (stereo not drawn)	0	0	0	0	0	-
CNc1ccc(Br)cc(C(=O)/C=C/c2ccc(OC)cc2)c1=O	0	+	20.8	?	0	0
CC[C@@H]1CC=C[C@H]2[C@H]1C(=O)N(Cc1ccccc1)[C@H]2c1ccc2ccccc2c1	13.1µM	0	0	0	0	?
SMILES	Pf growth 48h	Shiga inhibitor	CHX counter	NS1 inh	SARS PLpro yeast	Pf growth 96h
Cc1ccc(CS(=O)Cc2ccc(C(=O)NCc3ccc4c(c3)OCO4)o2)cc1 (stereo not drawn)	0	0	0	0	0	13µM
CC1=CSC2=NC(=O)/C(=C/c3cccc(OC(=O)c4ccco4)c3)C(=N)N12	0	34	0	0	0	0
Cc1ccc2[nH]c(=O)c3cc(C(=O)N(C)Cc4ccco4)sc3c2c1	-	0	23	0	?	0
Cc1cccc(C)c1OCC(=O)NC1CC1	2.9µM	0	0	0	0	0
CS(=O)(=O)c1ccc(Cl)c(NC(=O)CCN2C(=O)C3CC=CCC3C2=O)c1 (stereo not drawn)	0	-	-	-	0	0
O=C(CC(=O)Nc1ccccn1)Nc1ccccn1	0	0	18.0	0	0	9.28µM
NS(=O)(=O)c1ccc(CNC(=O)Cn2nc(C(F)F)cc2C(F)F)cc1	0	-	-	-	0	0
Cc1nc(C)c(C(=O)Nc2cccc(C)c2C)s1	0	0	0	0	0	?
O=C(COC(=O)c1ccc2c(c1)OCCO2)NCCC1=CCCCC1	0	99.9	23.2	0	0	?
CC1CCc2c(sc(NC(=O)C3c4ccccc4Oc4ccccc43)c2C(N)=O)C1 (stereo not drawn)	?	0	0	0	0	6.6µM
O=C(CNS(=O)(=O)c1ccc(Cl)c(C(F)(F)F)c1)NC1CCCCC1	0	-	-	-	0	0
CS/C(N)=N/N=C/c1cc(C)ccc1O	0	61	38	0	0	0
COc1ccc2[nH]c(=O)c(CN(CC3CCCO3)C(=O)Nc3ccc(F)cc3)cc2c1 (stereo not drawn)	0	0	0	0	0	0
O=C(O)CCNc1ccc2c(c1)OCCO2	0	73	42	?	0	?
COc1c(S(=O)(=O)n2nc(C)cc2C)ccc(Cl)c1Cl	0	0	0	0	-	?
O=C(COC(=O)c1cccc(NS(=O)(=O)c2ccc(F)c(F)c2)c1)NC(=O)NC1CCCCC1	0	0	0	?	0	0
CN1CCC(OC(=O)c2cccc(Cl)c2)CC1	0	0	0	-	0	?
CCOc1ccc(S(=O)(=O)N2CCN(C(=S)NCc3ccco3)CC2)cc1	2.9µM	0	0	0	0	2.3µM
O=C(Nc1ccc2c(c1)OCO2)C1CCCN1C(=O)OCc1ccccc1 (stereo not drawn)	0	0	0	0	0	0
O=C(N/N=C/c1cn(-c2ccccc2)nc1-c1cccs1)c1ccccc1F	0	83	20	0	0	0
Cc1ccc(-n2nnc3c(SCC(=O)NCc4ccco4)ncnc32)cc1	0	0	0	0	0	0
Cc1ccc(C(=O)c2c[nH]c(C(=O)NCc3cccnc3)c2)cc1	?	0	0	0	0	?
COc1cccc(C(=O)Nc2ccccc2C(=O)N2CCCC2)c1	-	0	0	0	0	0
COC(CNC(=O)C(=O)Nc1cc2c3c(c1)CCN3C(=O)CC2)OC	0	0	0	0	0	0
COc1cc(/C=N/NC(=O)c2cccs2)ccc1O	0	97.2	51.7	0	0	0
CCC(=O)N1CCN(c2ccc(NC(=S)NC(=O)c3cccc([N+](=O)[O-])c3)cc2)CC1	0	0	0	0	0	7.38µM
CC(Cc1cccs1)NC(=O)Nc1ccc(F)cc1 (stereo not drawn)	-	0	50.1	0	0	0
Oc1ccc(C[C@@H]2CNCCN2CCc2cc(C(F)(F)F)cc(C(F)(F)F)c2)cc1	8.28µM	-	-	-	0	?
CC(/C=C/C=C/c1ccccc1)=N/NC(=O)C(O)c1ccccc1 (stereo not drawn)	0	0	0	0	0	0
